What all share (experiment): NCI-60 one-dose screen, 48 h (100 = growth as untreated, 0 = no growth, -100 = all killed)
One assay relates to NCI-H23 lung. The settings on record: 10 µM unless noted.
The next assay deals with NCI-H226 lung. The conditions noted are these: 10 µM unless noted.
The subject of the next assay is NCI-H322M lung. The conditions noted are these: 10 µM unless noted.
For the next assay, the system named is HOP-62 NSCLC. The conditions noted are these: 10 µM unless noted.
A further assay relates to NCI-H460 lung. The conditions noted are these: 10 µM unless noted.
A further assay concerns HOP-92 NSCLC. The settings on record: 10 µM unless noted.
In the next assay the test system is NCI-H522 lung. The conditions noted are these: 10 µM unless noted.
In another assay the test system is A549/ATCC NSCLC. The conditions noted are these: 10 µM unless noted.
Another assay has as its system 786-0 renal. The conditions noted are these: 10 µM unless noted.
In the next assay the test system is COLO 205 colon. The conditions noted are these: 10 µM unless noted.
The subject of another assay is DU-145 prostate. The settings on record: 10 µM unless noted.
A further assay relates to K-562 leukemia. The conditions noted are these: 10 µM unless noted.
The test system of another assay is MALME-3M melanoma. The settings on record: 10 µM unless noted.
The test system of a further assay is RXF 393 renal. The conditions noted are these: 10 µM unless noted.
In the next assay the test system is SF-268 CNS. The settings on record: 10 µM unless noted.
In a further assay the test system is SF-295 CNS. The settings on record: 10 µM unless noted.
For another assay, the system named is SF-539 CNS. The conditions noted are these: 10 µM unless noted.
A further assay concerns M14 melanoma. The settings on record: 10 µM unless noted.
Another assay has as its system MDA-MB-231 breast. The conditions noted are these: 10 µM unless noted.
The next assay relates to UACC-257 melanoma. The settings on record: 10 µM.

Experimental findings from PubChem BioAssay (NCI) are described below.

The panel holds about 83,000 compounds, 20% with a hit somewhere; the sample as a whole holds those more often.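 Note: values are percent growth. 100 is the growth of untreated cells, values between 100 and 0 indicate rising inhibition; between -100 and 0 indicates cell death.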 A number with no mark means an inactive call. Active and inactive are the calls of the source. How the source made its calls: active means growth percent below 10; inactive means the rest.

On to `NC(C(=O)O)C(O)c1ccc(OCc2ccccc2)c(OCc2ccccc2)c1` (centres undefined), for which the growth with NCI-H23 lung was 96.3%; in the assay on NCI-H226 lung it was 99.2%; in the assay with NCI-H322M lung it was 109%; in the assay on HOP-62 NSCLC, 88.7%; with NCI-H460 lung, 108%; in the assay on HOP-92 NSCLC, 73.8%. Moreover, the growth was 93.5% in the assay with NCI-H522 lung; 93.4% with A549/ATCC NSCLC; 98.7% in the assay with 786-0 renal; 106% in the assay with COLO 205 colon; 107% in the assay with DU-145 prostate; 95.6% with K-562 leukemia. The growth in the assay with MALME-3M melanoma was 114%; in the assay with RXF 393 renal it was 100%; in the assay with SF-268 CNS, 97.4%; in the assay with SF-295 CNS, 97.8%; in the assay on SF-539 CNS it was 97.2%; in the assay on M14 melanoma it was 97.4%.
As to `COC(=O)[C@H]1[C@H](OC)[C@@H](OC(=O)/C=C/c2ccncc2)CC2CN3CCc4c([nH]c5cc(OC)ccc45)[C@@H]3C[C@@H]21` (some centres undefined), the growth in the assay on NCI-H23 lung was 97%; in the assay with NCI-H226 lung it was 73.7%; with NCI-H322M lung it was 78.4%; in the assay on HOP-62 NSCLC it was 78.5%; in the assay on NCI-H460 lung, 92.5%; in the assay on HOP-92 NSCLC, 1.2% (active). Also, the growth with NCI-H522 lung was 72%; in the assay on A549/ATCC NSCLC it was 82.9%; in the assay with 786-0 renal it was 83.5%; in the assay on COLO 205 colon, 79.2%; in the assay with DU-145 prostate it was 80%; in the assay on K-562 leukemia it was 57.3%. The growth was 62.2% in the assay with MDA-MB-231 breast; 72.7% in the assay on RXF 393 renal; 80.3% with SF-268 CNS; 90.4% with SF-295 CNS; 91% in the assay with SF-539 CNS; 62.3% with UACC-257 melanoma. Also, the growth with M14 melanoma was 78.4%.
In the case of `CC(=O)Nc1ccc(S(=O)(=O)NC(CCC(=O)Nc2ccc(Cl)cc2)C(=O)O)cc1` (centres undefined), the growth in the assay with NCI-H23 lung was 97.3%; in the assay with NCI-H226 lung, 96.8%; in the assay on NCI-H322M lung it was 96.9%; in the assay on HOP-62 NSCLC, 92.2%; with NCI-H460 lung, 105%; in the assay with HOP-92 NSCLC, 113%. Further, the growth with NCI-H522 lung was 97.1%; with A549/ATCC NSCLC it was 93.8%; with 786-0 renal it was 107%; in the assay with COLO 205 colon, 97.8%; in the assay on DU-145 prostate, 102%; with K-562 leukemia it was 77.4%. Further, the growth with MDA-MB-231 breast is 95%; in the assay on RXF 393 renal, 108%; in the assay on SF-268 CNS it was 102%; in the assay with SF-295 CNS, 98.8%; with SF-539 CNS, 99.2%; in the assay on UACC-257 melanoma, 98%. For the same compound, the growth with M14 melanoma was 99.2%.
With `O=S(=O)(NCCCNc1nccc(-c2c(-c3ccc(O)cc3)nc3sccn23)n1)c1ccc(F)cc1`, the growth with NCI-H23 lung was 1.81% (active); in the assay with NCI-H226 lung, 3.13% (active); with NCI-H322M lung it was 17.6%; in the assay with HOP-62 NSCLC, 10%; in the assay on NCI-H460 lung, 1.37% (active); in the assay with HOP-92 NSCLC it was 12.3%. The growth in the assay on NCI-H522 lung is -1.49% (active); with A549/ATCC NSCLC, 15.9%; in the assay with 786-0 renal, 16.4%; with COLO 205 colon, 1.03% (active); in the assay on DU-145 prostate, 10.6%; in the assay on K-562 leukemia it was 7.51% (active). The growth in the assay with MDA-MB-231 breast was 7.09% (active); in the assay on RXF 393 renal, -12.7% (active); in the assay on SF-268 CNS it was 17.8%; in the assay with SF-295 CNS, -34.9% (active); with SF-539 CNS, 0.696% (active); in the assay with UACC-257 melanoma, 4.9% (active). Further, the growth with M14 melanoma is -26.2% (active).
`CC(Br)C(Br)c1cc2c(cc1Br)OCO2` (centres undefined): the growth was 96.4% in the assay on NCI-H23 lung; 99.3% with NCI-H226 lung; 87.5% in the assay with NCI-H322M lung; 68% in the assay with HOP-62 NSCLC; 126% with NCI-H460 lung; 106% in the assay with HOP-92 NSCLC. Moreover, the growth was 87.2% with NCI-H522 lung; 72.4% with A549/ATCC NSCLC; 90.2% in the assay with COLO 205 colon; 108% with DU-145 prostate; 112% with K-562 leukemia; 100% in the assay with MALME-3M melanoma. Further, the growth with MDA-MB-231 breast is 110%; in the assay on RXF 393 renal, 104%; in the assay with SF-268 CNS, 99.6%; in the assay on SF-295 CNS, 98.5%; in the assay with SF-539 CNS, 91.1%; in the assay on M14 melanoma, 94.3%.
Regarding `CCN1C(=S)N(CC)C2Nn3c(s/c(=C4\C(=O)N(C)c5ccccc54)c3=O)=NC21` (centres undefined), the growth with NCI-H23 lung is 44.9%; with NCI-H226 lung, 88.6%; in the assay with NCI-H322M lung it was 73.1%; with HOP-62 NSCLC it was 52.3%; with NCI-H460 lung, 29%; with HOP-92 NSCLC it was 76.1%. The growth was 32.3% in the assay on NCI-H522 lung; 56.2% in the assay on 786-0 renal; 30.8% in the assay on COLO 205 colon; 34.6% in the assay with DU-145 prostate; 12.8% in the assay on K-562 leukemia; 51% with MALME-3M melanoma. Also, the growth was 42.1% in the assay on MDA-MB-231 breast; 53.5% in the assay with SF-268 CNS; 47.4% in the assay on SF-295 CNS; 6.07% (active) with SF-539 CNS; 70.2% in the assay with M14 melanoma.
Turning to `Cc1ccc(C2=NN(c3ccc(S(=O)(=O)NC(=O)NCc4ccccc4)cc3)C(c3ccc(N(C)C)cc3)C2)c(C)c1` (centres undefined), the growth in the assay with NCI-H23 lung is 49.4%; with NCI-H226 lung, 77.7%; in the assay on NCI-H322M lung, 56.3%; with HOP-62 NSCLC it was 74.9%; in the assay on NCI-H460 lung, 31.3%; in the assay with HOP-92 NSCLC, 82.3%. The growth with NCI-H522 lung is 49.7%; in the assay on 786-0 renal it was 68.5%; in the assay with COLO 205 colon, 62.1%; in the assay on DU-145 prostate it was 82.7%; with K-562 leukemia, 49.6%; with MALME-3M melanoma, 87%. Also, the growth in the assay with MDA-MB-231 breast is 75.7%; in the assay with RXF 393 renal, 53%; in the assay on SF-268 CNS it was 50.8%; in the assay on SF-295 CNS, 52.7%; in the assay on SF-539 CNS, 37.6%; in the assay with UACC-257 melanoma it was 60.3%. Further, the growth in the assay with M14 melanoma was 27.3%.
Regarding `C=C1C(=O)O[C@H]2[C@H]1CC/C(COC(=O)NCCc1ccc(Br)cc1)=C\CC[C@@]1(C)O[C@@H]21`, the growth in the assay on NCI-H23 lung was 62.6%; in the assay with NCI-H226 lung, 13.2%; in the assay with NCI-H322M lung, 85.4%; in the assay with HOP-62 NSCLC, 54.6%; in the assay on NCI-H460 lung, 61.2%; in the assay on HOP-92 NSCLC it was 33.6%. Besides, the growth with NCI-H522 lung was -52.1% (active); in the assay with 786-0 renal it was -52.9% (active); in the assay with COLO 205 colon it was -25.3% (active); in the assay on DU-145 prostate, -33.6% (active); with K-562 leukemia it was 5.94% (active); in the assay on MALME-3M melanoma, 73.7%. Also, the growth with MDA-MB-231 breast was -33.4% (active); in the assay with RXF 393 renal, -35.3% (active); with SF-268 CNS, 42.4%; with SF-295 CNS it was 86.5%; in the assay on SF-539 CNS, 20.2%; in the assay on M14 melanoma it was 19.9%.
Regarding `COc1ccc(OC)c(NC(=O)c2cc(S(=O)(=O)N3CCc4ccccc43)ccc2OC)c1`, the growth in the assay with NCI-H23 lung was 86.7%; with NCI-H226 lung, 92.1%; in the assay on NCI-H322M lung, 109%; in the assay with HOP-62 NSCLC, 100%; in the assay with NCI-H460 lung it was 108%; in the assay on HOP-92 NSCLC it was 74.5%. The growth is 78.6% with NCI-H522 lung; 89.8% with 786-0 renal; 87.5% with COLO 205 colon; 84.9% in the assay on DU-145 prostate; 103% in the assay with K-562 leukemia; 111% in the assay with MALME-3M melanoma. Further, the growth in the assay on MDA-MB-231 breast was 71.8%; in the assay on SF-268 CNS, 95.9%; in the assay with SF-295 CNS, 73.4%; in the assay on SF-539 CNS, 82.9%; with M14 melanoma it was 98.8%.
